Compound activity (PubChem)
nsP2pro primary: inhibitors of chikungunya virus nsP2 protease | Q8JUX6 | FRET peptide cleavage, nsP2pro, fluorescence 1 h | Potency, µM (series often up to 24.9 µM), for inactives: top-dose activity change, negative = inhibition, usual class: inhibitors | 31,000 compounds, 1.1% hits; note: nearly all actives have a fitted effect of over 60% in size
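Recombinant nsP2pro (150 nM) was preincubated with compound 15 min at room temperature in 10 mM Tris-HCl pH 8.0, 0.01% Tween 20. Peptide 2 FRET substrate (2.5 uM) was then added and fluorescence read after 1 h. Seven-point series, up to 25 uM.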
CHIKV nsP2 cell: secondary cell-based test for CHIKV nsP2 protease inhibitors. 450 compounds, 10% hits. Potency, µM (top dose mostly 51.1 µM), for inactives: top-dose activity change, negative = inhibition, most hits filed as inhibitors. shares compounds with nsP2pro primary. cell-based CHIKV nsP2 protease reporter assay; note: nearly all actives have a fitted effect of over 70% in size
NSP2 full ctr: inhibits full-length CHIKV NSP2 enzyme | Potency, µM (titrated, usually from 50.7 µM), for the others: at the top dose activity change, negative = inhibition, most hits filed as inhibitors | Full-length CHIKV NSP2 protease enzymatic counterscreen | shares compounds with nsP2pro primary | 410 compounds, 39% hits; note: nearly all actives have a fitted effect of over 65% in size
Furin counter: selectivity counter-screen for CHIKV nsP2 protease inhibitors: human furin; Recombinant human furin enzymatic counterscreen, fluorogenic substrate; 410 compounds, 6% hits; AID 1964102; Potency, µM (top dose mostly 50.6 µM), inactives show at the highest dose activity change, negative = inhibition, actives largely listed as inhibitors; shares compounds with nsP2pro primary
NS23 peptide cs: selectivity test for CHIKV nsP2 protease inhibitors: endogenous NS2/3 peptide. shares compounds with nsP2pro primary. Purified CHIKV nsP2 protease, endogenous NS2/3 peptide cleavage. Potency, µM (series often up to 51 µM), for the others: top-dose activity change, negative = inhibition, usual class: inhibitors. 410 compounds, 34% hits. AID 1964103; note: nearly all actives have a fitted effect of over 55% in size
Papain counter: papain protease inhibition, counterscreen for nsP2pro inhibitors | shares compounds with nsP2pro primary | purified papain protease activity, enzymatic inhibition | Potency, µM (doses to about 51 µM), for the others: at the top dose activity change, negative = inhibition, usual class: inhibitors | 410 compounds, 5% hits
nsP2pro confirm: confirmation of CHIKV nsP2 protease inhibitors; Potency, µM (highest dose often 25.5 µM), without a hit: at the top dose activity change, negative = inhibition, actives largely listed as inhibitors; CHIKV nsP2 protease enzymatic activity, qHTS; shares compounds with nsP2pro primary; AID 1964105; 410 compounds, 43% hits; note: nearly all actives have a fitted effect of over 75% in size
HCV NS3 counter: HCV NS3/4A protease inhibition, counterscreen | shares compounds with nsP2pro primary | HCV NS3/4A protease biochemical counterscreen | Potency, µM (top dose mostly 50.9 µM), actives largely listed as inhibitors | 410 compounds, 20% hits | AID 1964106; note: nearly all actives have a fitted effect of over 55% in size
Numbers without * were called inactive; [ ] = another dose, or the depositor's remark. The entries come from a sample that favours hits as a whole. Calls come from the whole dose curve. % is set by controls: 0 for no effect and ±100 for the full control effect; potency is the fitted concentration of half-maximal effect.

CS(=O)(=O)N1CC2(CCN(C3COC3)C2)Cc2ccccc21 (stereo not given) was read as nsP2pro primary -8.7%.
Oc1ccc(C2COc3cc(O)ccc3C2)cc1 (stereo not given) was read as nsP2pro primary -14.9%.
For O=C(O)CCc1cc(C(=O)c2ccc(OC3CCCC3)cc2O)ccc1OCc1ccc2c(=O)[nH]oc2c1 the results were nsP2pro primary 32.0%.
For C=C1CC23CC1CCC2C12OC(=O)C(C)(C(O)CC1O)C2C3C(=O)O (stereo not given) the results were nsP2pro primary inconclusive, CHIKV nsP2 cell 4.7%[33.5 µM], NSP2 full ctr 1.1%[33.5 µM], Furin counter 2.0%[33.5 µM], NS23 peptide cs -5.4%[33.5 µM], Papain counter -5.8%[33.5 µM], nsP2pro confirm -19.6%[16.7 µM] and HCV NS3 counter inactive.
`C/C=C(\C)C(=O)OC1C[C@@]2(COC(C)=O)O[C@H]2/C=C\[C@@]2(C)O[C@@H]2[C@H]2OC(=O)C(COC(C)=O)=C12` (stereo not given in full) gave nsP2pro primary 3.42µM*, CHIKV nsP2 cell -0.3%[17.6 µM], NSP2 full ctr inconclusive, Furin counter -8.3%[17.3 µM], NS23 peptide cs inconclusive, Papain counter -9.1%[17.2 µM], nsP2pro confirm 3.47µM* and HCV NS3 counter inconclusive.
